Results on eight compounds are retold here after PubChem BioAssay (Tox21).

Where “and” joins values, the source holds several entries; their conditions need not be identical. Equal entries are not always repeated. Results filed as inconclusive are left out. Some compounds were tested as several samples or in several runs, with calls that do not always agree. Calls of active or inactive are those of the source. Unless noted, the call rests on the fitted dose curve; in most records, active means well fitted curve in the direction sought with a large enough effect in the repeat runs; inconclusive means weak or mixed curves; inactive means no such curve, though single readings can be large; an effect the other way counts as inactive or inconclusive.

Test [1] in a line: qHTS assay for small molecule agonists of the p53 signaling pathway (AID 651631; calls by dose curve; further: nearly all actives have a fitted effect of over 15% in size). Put shortly:
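Stably transfected HCT-116 cells (beta-lactamase behind p53 response elements) get compounds after a 5 h settling period; 16 h later at 37 °C, FRET substrate is loaded and fluorescence read after 2 h.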

The nature of test [2]: qHTS assay for small molecules that induce genotoxicity in human embryonic kidney cells expressing luciferase-tagged ATAD5 (AID 651632). Further: nearly all actives have a fitted effect of over 15% in size. Put shortly: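 Luminescent reporter readout, HEK293T ATAD5-luc line: 16 hr drug exposure (37C, 5% CO2) followed by Amplite, 30 min RT.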
For orientation: Quantitative high-throughput screening tests each substance at several concentrations.

Test [3] in a line: qHTS assay for small molecule agonists of the p53 signaling pathway - cell viability (AID 651633; calls by dose curve; further: nearly all actives have a fitted effect of over 30% in size; further: potency means the concentration at half of the fitted maximal effect). Put shortly: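 p53RE-bla cells were treated with compound for 16 hours at 37 C. Cytotoxicity was then measured as CellTiter-Glo luminescence after 30 min at room temperature.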
A short description of test [4]: qHTS assay for small molecules that induce genotoxicity in human embryonic kidney cells expressing luciferase-tagged ATAD5 - cell viability (AID 651634; calls by dose curve; further: nearly all actives have a fitted effect of over 25% in size). In short, it runs like this:
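Viability read: CellTiter-Fluor fluorescence, 30 min at 37C. Cells: HEK293T, luciferase-tagged ATAD5. Exposure: 15.5 hr, 37C, 5% CO2, compound or DMSO vehicle.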

The nature of test [5]: qHTS assay for small molecule disruptors of the mitochondrial membrane potential - cell viability (AID 720634; calls by dose curve; further: nearly all actives have a fitted effect of over 20% in size; further: potency means the concentration at half of the fitted maximal effect). In short, it runs like this:
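HepG2, 1 hr compound, 37 C. ATP luminescence via CellTiter-Glo, 30 min RT, same well as m-MPI.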

Test [6] in a line: qHTS assay for small molecule disruptors of the mitochondrial membrane potential (AID 720635). Further: potency means the concentration at half of the fitted maximal effect. In short, it runs like this: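 HepG2 cells exposed to compound 1 hr at 37C, then Mito-MPS dye 30 min. Ratio read of aggregate (540/590 nm) versus monomer (490/535 nm) fluorescence.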
Test [7] is described as follows: qHTS assay to test for compound auto fluorescence at 590 nm (red) in HepG2 cells (AID 720674). In short, it runs like this: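 Seeding: 2,000 HepG2 cells/well, MEM/10% FBS, overnight 37 C. Dosing: compound vs DMSO. Incubation: 1 hr, 37 C, 5% CO2. Read: fluorescence 540 ex/590 em, Rose Bengal sodium as red reference.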
Test [8] in a line: qHTS assay to test for compound auto fluorescence at 535 nm (green) in HepG2 cells (AID 720675).
Test [9] is described as follows: qHTS assay to test for compound auto fluorescence at 460 nm (blue) in HEK293 cells (AID 720678). Put shortly:
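After cell attachment (4-5 hr, 37C), compounds were pinned onto HEK293 monolayers in 10% dialyzed FBS medium. The blue channel (405/460 nm) was read following overnight culture. Equivalency was calculated against triamterene.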

A short description of test [10]: qHTS assay to test for compound auto fluorescence at 590 nm (red) in HEK293 cells (AID 720679). Put shortly: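 Plates of HEK293 cells (10% dialyzed FBS) are treated with 23 nL compound or DMSO vehicle after a 4-5 hr attachment period, incubated overnight at 37C, and read for red fluorescence at 540/590nm.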
Test [11] can be described thus: qHTS assay to test for compound auto fluorescence at 535 nm (green) in HEK293 cells (AID 720680).
The nature of test [12]: qHTS assay to test for compound auto fluorescence at 460 nm (blue) in HEK293 cell free culture (AID 720681). Put shortly:
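Compounds were added to cell-free DMEM with 10% FBS and fluorescence read directly. The blue channel used 405 nm excitation and 460 nm emission, with triamterene as the reference fluorophore.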

Test [13] can be described thus: qHTS assay to test for compound auto fluorescence at 535 nm (green) in HEK293 cell free culture (AID 720682). Put shortly:
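Using fluorescein as calibrant, autofluorescence was quantified at 485/535 nm in cell-free DMEM containing 10% FBS after pintool addition of compound or vehicle.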

Test [14] in a line: qHTS assay to test for compound auto fluorescence at 590 nm (red) in HEK293 cell free culture (AID 720683). Put shortly: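 Cell-free wells of DMEM with 10% FBS received compound, and intrinsic fluorescence was read at excitation/emission 540/590 nm. Values expressed as equivalence to Rose Bengal sodium.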
Test [15] is described as follows: qHTS assay to test for compound auto fluorescence at 590 nm (red) in HepG2 cell free culture (AID 720684). In short, it runs like this: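 Compounds are added to culture medium (MEM, 10% FBS) lacking cells, then fluorescence is read at excitation 540 nm, emission 590 nm, with Rose Bengal sodium as the equivalency standard.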
Test [16] is described as follows: qHTS assay to test for compound auto fluorescence at 460 nm (blue) in HepG2 cell free culture (AID 720685). In short, it runs like this:
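Compound (23 nL) or DMSO pinned into cell-free MEM with 10% FBS; blue fluorescence read at 405/460 nm excitation/emission, expressed as auto-fluorescence equivalency to triamterene.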

Test [17] can be described thus: qHTS assay to test for compound auto fluorescence at 535 nm (green) in HepG2 cell free culture (AID 720686).
A short description of test [18]: qHTS assay to test for compound auto fluorescence at 460 nm (blue) in HepG2 cells (AID 720687). In short, it runs like this:
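HepG2 cells in MEM with 10% FBS, attached overnight at 37 C, were exposed to compound or DMSO for 1 hr at 37 C, 5% CO2. Blue fluorescence was read at 405/460 nm, with triamterene as reference fluorophore.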

Test [19] addresses Glucocorticoid receptor (Homo sapiens) (UniProt P04150). Put plainly: qHTS assay to identify small molecule agonists of the glucocorticoid receptor (GR) signaling pathway (AID 720691; active means well fitted activation curve with a large enough effect in the signal ratio in the repeat runs, not every such curve was filed as active; the % refers to the signal ratio). In short, it runs like this:
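qHTS in GR-bla HeLa cells: 4 h settling at 37 C/5% CO2, 18 h compound incubation at 37 C, 2 h LiveBLAzer B/G FRET substrate at room temperature, fluorescence intensity measured.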

Test [20] shares this target. Put plainly: qHTS assay to identify small molecule antagonists of the glucocorticoid receptor (GR) signaling pathway (AID 720692; active means well fitted inhibition curve with a large enough effect in the signal ratio in the repeat runs, not every such curve was filed as active; the % refers to the signal ratio). Put shortly:
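Inhibition of glucocorticoid signalling is measured in HeLa cells with a GRE-controlled beta-lactamase reporter; cells are co-treated with compound and 5 nM dexamethasone (final) for 18 h before FRET substrate readout.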

Glucocorticoid receptor (Homo sapiens), sequence (P04150 whole entry, looked up): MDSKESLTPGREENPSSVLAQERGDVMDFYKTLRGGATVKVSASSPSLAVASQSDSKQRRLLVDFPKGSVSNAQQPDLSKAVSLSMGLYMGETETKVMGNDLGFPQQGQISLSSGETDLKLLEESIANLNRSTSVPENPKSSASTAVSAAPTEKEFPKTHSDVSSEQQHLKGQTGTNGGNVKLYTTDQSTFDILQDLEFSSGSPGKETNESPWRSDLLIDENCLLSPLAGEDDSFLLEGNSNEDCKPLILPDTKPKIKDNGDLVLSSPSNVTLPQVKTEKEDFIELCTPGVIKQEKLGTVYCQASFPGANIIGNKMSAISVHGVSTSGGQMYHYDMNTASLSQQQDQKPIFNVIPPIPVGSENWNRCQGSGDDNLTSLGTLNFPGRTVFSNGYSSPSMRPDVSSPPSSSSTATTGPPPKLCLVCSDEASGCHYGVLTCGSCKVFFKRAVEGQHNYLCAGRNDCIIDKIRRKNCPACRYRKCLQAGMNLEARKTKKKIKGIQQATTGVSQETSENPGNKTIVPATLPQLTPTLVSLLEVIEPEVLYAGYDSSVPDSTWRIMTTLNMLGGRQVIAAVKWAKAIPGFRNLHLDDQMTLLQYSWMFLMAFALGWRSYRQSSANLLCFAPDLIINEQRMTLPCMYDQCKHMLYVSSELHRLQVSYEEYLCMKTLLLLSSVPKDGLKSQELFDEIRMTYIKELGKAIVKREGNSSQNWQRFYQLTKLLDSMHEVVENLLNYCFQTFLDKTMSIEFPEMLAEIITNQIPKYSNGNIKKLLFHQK

Regarding `ClC=C(Cl)Cl`, the Potency result in test [1], in test [2], in [3], in test [4], in [5] and in test [6] was “inactive” each time. The compound was called inactive in test [7], in test [8], in [9], in test [10], in [11] and in test [12]. For the same compound, the result in [13], in [14], in test [15], in [16], in test [17] and in [18] was inactive.
As for `Cn1sc(Cl)cc1=O`, the Potency entry in test [1], in test [2], in [3], in test [4], in [5] and in test [6] was “inactive” throughout. Besides, in test [20], the Potency entry is “inactive”. Also, the compound was classed as inactive in test [7], in test [8], in [9], in test [10], in test [11] and in [13]. Moreover, the compound was classed as inactive in test [14], in test [15], in test [16], in [17] and in test [19].
Turning to `COCC(C)N(C(=O)CCl)c1c(C)csc1C` (stereo not given), the Potency result in test [1], in test [2], in [3], in test [4], in test [5] and in [6] was “inactive” each time. For the same compound, the Potency entry in [20] was “inactive”. Besides, the call in [8], in test [9], in test [11], in test [12], in [14] and in [15] was inactive. Further, the compound was called inactive in [16], in test [17], in [18] and in test [19].
Take `COC(=O)C(Cl)C(=O)OC`: the Potency entry in test [1], in test [2], in test [3], in [4], in test [5] and in test [6] was “inactive” throughout. Also, in test [20], the Potency result is “inactive”. Also, the compound was called inactive in test [7], in test [8], in test [9], in test [10], in [11] and in [12]. Further, the result in test [13], in test [14], in test [15], in test [16], in test [17] and in test [18] was inactive. For the same compound, the compound was classed as inactive in test [19].
Consider `CCOP(=S)(OCC)Oc1nc(Cl)c(Cl)cc1Cl`, for which the Potency entry in test [1], in test [2], in test [4] and in test [20] was “inactive” in each case. Besides, the Potency was 54.6 µM (active) and inactive in [3]; 6.87 µM (active) in test [5]; 13.7 µM (active) and 30.6 µM (active) in test [6]. The compound was classed as inactive in test [7], in test [8], in test [9], in test [10], in [11] and in test [13]. The result in test [14], in test [15], in [16], in test [17] and in test [19] was inactive.
For the compound `CCOS(C)(=O)=O`, the Potency entry in test [1], in test [2], in test [3], in test [4] and in test [5] was “inactive” in each case. Further, the outcome in [7], in [8], in [9], in test [10], in test [11] and in test [12] was inactive. The result in test [13], in test [14], in [15], in test [16], in test [17] and in test [18] was inactive.
As to `CC1CC(CC2CCC(N)C(C)C2)CCC1N` (stereo not given), the Potency entry in [1], in [2], in test [3], in test [4], in [5] and in [6] was “inactive” in each case. Further, the Potency entry in test [20] is “inactive”. The call in test [7], in test [8], in test [9], in [10], in test [11] and in [12] was inactive. Also, the compound was classed as inactive in test [13], in test [14], in test [15], in test [16], in [17] and in test [18]. Moreover, the compound was called inactive in test [19].
Consider `CC(C)=CCOc1c2occc2cc2ccc(=O)oc12`, for which the Potency entry in test [1], in [2], in [3], in test [4], in test [5] and in [6] was “inactive” each time. Further, the outcome in test [8], in test [9], in test [10], in test [11], in test [12] and in [13] was inactive. Moreover, the compound was classed as inactive in test [14], in [15], in [16], in test [17] and in test [18].
